Hits are enriched below; roughly 1.4% of the tested compounds scored in any of these assays.
Mtb MbtI inh: MbtI salicylate synthase inhibition; P9WFX0; purified MbtI enzyme, fluorescence intensity read-out; inhibition, % (test concentration not listed); 100,000 compounds, 0.89% hits; in the data active = inhibition mostly above about 56%, no sharp cut-off; inactive = mostly below about 77%
Target sequence (P9WFX0 whole entry, looked up): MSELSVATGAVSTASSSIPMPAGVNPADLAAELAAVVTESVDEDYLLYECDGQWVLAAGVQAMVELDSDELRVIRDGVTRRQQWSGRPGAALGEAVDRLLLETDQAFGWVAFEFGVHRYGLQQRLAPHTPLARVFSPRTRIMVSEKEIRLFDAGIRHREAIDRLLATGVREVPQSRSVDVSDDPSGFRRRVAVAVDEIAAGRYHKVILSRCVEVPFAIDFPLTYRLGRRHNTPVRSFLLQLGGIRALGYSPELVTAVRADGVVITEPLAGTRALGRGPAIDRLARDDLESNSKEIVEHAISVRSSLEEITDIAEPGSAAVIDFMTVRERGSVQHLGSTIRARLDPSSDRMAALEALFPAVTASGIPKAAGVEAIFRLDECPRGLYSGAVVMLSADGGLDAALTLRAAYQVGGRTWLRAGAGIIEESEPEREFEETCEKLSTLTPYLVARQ
MenB inh: blocks the Mycobacterium tuberculosis MenB enzyme; MenB enzyme assay, absorbance read-out; inhibition, % (test concentration not listed); 100,000 compounds, 0.43% hits; in the data active = inhibition above about 21%, passing the limit was not always enough
AID504770: growth inhibitors of E. coli YBA685 in a screen for V. cholerae RctB (chromosome II replication) inhibitors; z-score (concentration not given with the values); 130,000 compounds, 0.27% hits; E. coli YBA685 rctB-dependent plasmid, OD600 growth, 3 h; active compounds read low; in the data active = z-score below about -2, passing the limit was not always enough
Polio RdRp inh: poliovirus RNA polymerase inhibition | AID 588519 | poliovirus polymerase elongation, fluorescence polarization; active compounds read low | P03300 | 150,000 compounds, 0.66% hits | % elongation, % (compound at 16.7 µg/mL); in the data active = % elongation below about 90%
Each line names hits and unclear results; the compound was inactive in the other large screens; ! = not confirmed by another sample.

CCc1ccc(C=C2C(=O)N(C)C(=S)N(C)C2=O)cc1	Mtb MbtI inh 99
O=C(CC(C(=O)O)c1cccc(Cl)c1)c1ccccc1 (stereo not drawn)	none (no result: Mtb MbtI inh, MenB inh, Polio RdRp inh)
O=C1CSc2ccc(C(=O)OCC(=O)N3CCCc4ccccc43)cc2N1	Mtb MbtI inh 60
CCN(CC)C(=O)CSc1n[nH]c(=S)s1	Mtb MbtI inh 91
O=c1c2ccccc2n2c(-c3ccc(Cl)cc3)nnc2n1CCc1ccccc1	Polio RdRp inh 74 (no result: Mtb MbtI inh, MenB inh, AID504770)
S=c1nccc(-c2ccccc2)[nH]1	Polio RdRp inh 83
CCc1ccc(C(=S)N2CCOCC2)cc1	none
O=C(NC1CCCC1)c1ccc(CSCc2ccccc2Cl)o1	none (no result: Mtb MbtI inh, MenB inh, Polio RdRp inh)
COc1ccccc1Nc1nn(CN2CCCCC2C)c(=S)s1 (stereo not drawn)	Mtb MbtI inh 100
Nc1n[nH]c(CNC(=O)c2ccccc2)n1	none
O=C1C2CCCC2=NN1c1ccccc1 (stereo not drawn)	Mtb MbtI inh 58.8
Cc1sc2nc(CCl)[nH]c(=O)c2c1-c1ccccc1	Mtb MbtI inh 82, Polio RdRp inh 89 (no result: MenB inh)
S=C(NCCN1CCOCC1)Nc1ccccc1	none
CCN(CC)C(=S)SSC(=S)N(CC)CC	Mtb MbtI inh 98.5
CN1C(=O)c2ccc(NC(=O)/C=C/c3ccc(Br)o3)cc2C1=O	none
CCO/C=C1/C(=O)N(c2ccc(S(=O)(=O)N3CCOCC3)cc2)C(=O)c2ccccc21	none
COC(=O)C1CCN(C(=O)Cc2ccc(C)cc2)CC1	Polio RdRp inh 83
CC(=O)c1ccc(NC(=O)CSc2ccc3nc(-c4ccccc4)cn3n2)cc1	none (no result: Mtb MbtI inh, MenB inh, AID504770)
O=C(COC(=O)C1CCN(S(=O)(=O)c2ccc3c(c2)OCCO3)CC1)c1ccc(Cl)s1	none
Cc1cc(OCC(=O)NN)no1	none
CC(C)OC(=O)Cn1c(C2CC2)nc2ccccc2c1=O	MenB inh 31
O=C1Nc2ccccc2C(=O)C1(O)O	MenB inh 43
N#Cc1ccc(OC(C(F)(F)F)C(F)(F)F)cc1C#N	none
Cc1cc(C)c(NC(=O)CSc2nc(=O)n(Cc3ccco3)c3c2CCC3)c(C)c1	none (no result: Mtb MbtI inh, MenB inh, AID504770)
Cc1cc2c(cc1S(=O)(=O)N1CCOCC1)n(C)c(=O)c(=O)n2C	none
CCOc1cccc(/C=N/n2c(-c3ccc(Cl)cc3)n[nH]c2=S)c1O	Mtb MbtI inh 79, Polio RdRp inh 85
Cc1nn(-c2ccccc2)cc1/C=N/n1c(-c2ccncc2)n[nH]c1=S	Mtb MbtI inh 51
COC(=O)CC1C(=O)NCCN1C(=O)CSc1nc2ccccc2c(=O)n1-c1ccc(C)cc1 (stereo not drawn)	none
O=C1NC(=Nc2ccccc2)S/C1=C/C=C/c1ccco1	none
CCO/C=C1\C(=O)N(Cc2ccccc2)C(=O)c2ccccc21	Polio RdRp inh 62 (no result: MenB inh)
CC1CCN(C(=O)c2ccc(Br)cc2)CC1	MenB inh 36
COc1ccc(C(=O)C(CN2CCCCC2)c2ccccc2)cc1 (stereo not drawn)	none
Cn1c(=NC(=O)CSCC(=O)N2CCCC2)sc2cc(Br)ccc21	none
O=c1[nH]c(Nc2ccccc2)cc2ccccc12	Polio RdRp inh 76
Cc1ccc2nc(NC(=O)c3ccc(Br)s3)sc2c1	none (no result: Mtb MbtI inh, MenB inh, Polio RdRp inh)
COc1cccc(C(=O)CC#N)c1	none
CCOC(=O)/C(C#N)=C\N1CCOCC1	none
CCn1c(SCC(=O)Nc2ccc(C)c(C)c2)nnc1-c1nonc1NC(C)=O	none (no result: Mtb MbtI inh, MenB inh, AID504770)
COc1ccc(N2CCN(/C=C3\C(=O)N(c4ccc(C)cc4)C(=O)c4ccccc43)CC2)cc1	none
c1ccc(CSc2ncccn2)cc1	Mtb MbtI inh 60.4
N#Cc1c(N)[n+]([O-])c2ccccc2[n+]1[O-]	AID504770 -4.4
CCn1c(CCc2ccccc2)nnc1SCC(=O)Nc1cccc(OC)c1	none
Cc1cc(C)c(NC(=O)C(C)OC(=O)c2nccnc2N)c(C)c1 (stereo not drawn)	none
CCN(CC)Cn1c(=S)oc2ccc(Cl)cc21	Mtb MbtI inh 64
COc1cc(/C=C(\C#N)c2ccc(Cl)cc2)ccc1OC(=O)C1COc2ccccc2O1 (stereo not drawn)	none (no result: Mtb MbtI inh)
Cc1ccc(-c2csc(-n3sc4ccccc4c3=O)n2)cc1	Mtb MbtI inh 87 (no result: MenB inh)
FC(F)(F)c1cccc(Nc2ncnc3sc4c(c23)CCC4)c1	none (no result: Mtb MbtI inh)
CN1CCC(NC(=O)C2CCCO2)CC1 (stereo not drawn)	none
CC(C)(C)c1cc(C(F)(F)F)nc(SCCNC(=O)c2cnn3cccnc23)n1	MenB inh 34
S=C(c1cccs1)N1CCCC1	none (no result: Mtb MbtI inh)
CC(C)(C)SCC(=O)O	Polio RdRp inh 84.0
Cc1ccc(NC(=O)c2ccc(F)c(S(=O)(=O)N3CCCC3)c2)cc1F	none (no result: Mtb MbtI inh, MenB inh, Polio RdRp inh)
N#CC(C#N)=C(Nc1ccccn1)C(F)(F)F	none (no result: Mtb MbtI inh, MenB inh, Polio RdRp inh)
CCN1CCCC1CNCc1cccc(OC)c1OC (stereo not drawn)	MenB inh 38
CCn1ncc(Cl)c(Cl)c1=O	Polio RdRp inh 77 (no result: Mtb MbtI inh)
NC(=O)c1ccccc1NCC(=O)c1ccc(Cl)cc1	AID504770 -2.2 (no result: Mtb MbtI inh, MenB inh, Polio RdRp inh)
O=C(Nc1sc2c(c1C(=O)NCc1ccco1)CCC2)c1cccs1	none
S=C(Cc1ccc2c(c1)OCCO2)N1CCOCC1	Mtb MbtI inh 92, Polio RdRp inh 83
CC(C)n1c(O)c(N=NC(=S)NC2CCCCC2)c2ccccc21	AID504770 -2.9
COc1ccc(C(=O)c2nc3ccccc3n2C(C)C)cc1OC	AID504770 -4.6
CC(=O)Oc1ccc(C(=O)COc2ccc(F)cc2)c(O)c1C	none
COc1ccc(C(=O)Nc2nccs2)c(F)c1	AID504770 -3
Cc1cc(C)n(C(C)CNC(=O)c2ccccc2)n1 (stereo not drawn)	none
COc1ccc(-c2cc(C(=O)Oc3ccc(Cl)cc3)c3ccccc3n2)cc1	none (no result: Mtb MbtI inh, MenB inh, AID504770)
CCCC(C(=O)O)N1C(=O)/C(=C/c2ccc[nH]2)SC1=S (stereo not drawn)	none (no result: Polio RdRp inh)
O=c1n(CN2CCOCC2)c2ccccc2n1CN1CCOCC1	none (no result: Mtb MbtI inh)
CSc1ccccc1NC(=O)CN1CCc2ccccc21	Polio RdRp inh 88.0
CN1CCc2nc3sc(C(=O)Nc4ccccc4C(F)(F)F)c(N)c3cc2C1	Polio RdRp inh 31.0 (no result: Mtb MbtI inh, MenB inh, AID504770)
S=C(c1cccs1)N1CCOCC1	Mtb MbtI inh 70
Cc1ccc(-n2ncc(C(=O)N3CCOCC3)c2C2CCN(C(=O)OC(C)(C)C)CC2)cc1Cl	none (no result: Mtb MbtI inh, MenB inh, Polio RdRp inh)
CC1(C)Nc2ccccc2C(=O)N1c1ccccc1	MenB inh 43.3
Cc1cn(C2CC(O)C(CO)O2)c(=O)[nH]c1=O (stereo not drawn)	none
COCCNC(=S)N1CCn2c1nc1ccccc12	Mtb MbtI inh 84.5
O=C1C2CN3CN(C2)CC1(c1ccccc1)C3	MenB inh 34
CCN(CC)Cc1cc(C(C)C)c(O)c(C(C)C)c1	none (no result: Mtb MbtI inh, MenB inh, Polio RdRp inh)
COC(=O)c1sc(NC(=O)C(F)(F)F)c(C(=O)OC)c1C	none
O=c1c(=S)[nH]ccn1-c1ccccc1	Mtb MbtI inh 93
CCOC(=O)CC1Sc2ccccc2N=C1SCC(=O)Nc1ccc(Cl)cc1Cl (stereo not drawn)	Mtb MbtI inh 95.8
COc1ccc(CCC(O)C2(O)CCCCC2)cc1 (stereo not drawn)	none (no result: Mtb MbtI inh)
COC(=S)Nc1cccc(Cl)c1	none
Cc1ccc(S(=O)(=O)NCCN2CCOCC2)cc1-c1nnc2c3ccccc3c(C)nn12	none

Screening data from PubChem BioAssay.
